Data published in PubChem BioAssay AID1159580 (chemical genetic matrix, 2015).
Several values for one entry are separate records, joined by “and”; a condition that tells them apart may be missing. Equal entries are not always repeated. In all, about 5,500 compounds went through this assay and about 2,000 (36%) were called active. Inconclusive results (about 18%) are left out. Rule as the data show it: active = normalized growth mostly below about 0.91 (no sharp cut-off); inconclusive = no clear call, values can overlap the other calls; inactive = mostly above about 0.92. This is one part of the list.

Assay: chemical genetic growth profiling, strain panel (AID 1159580);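 also: tested at 20 µM; growth read once vehicle control cultures reached saturation at 30 °C; 1 = growth at the plate median or of vehicle wells; lower values mean less growth of the strain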
Details: growth OD

Measured: normalized growth

CC(C)Cn1c(=O)n(C)c(=O)c2[nH]cnc21
inactive: S. cerevisiae deletion strains, locus YJR075W, strain HOC1, stronger effect = lower value 0.999 | S. cerevisiae deletion strains, locus YKL009W, strain mrt4, stronger effect = lower value 0.969 | S. cerevisiae deletion strains, locus YKL068W, stronger effect = lower value 0.991 | S. cerevisiae deletion strains, locus YKL085W, strain MDH1 (second series), stronger effect = lower value 0.983 | S. cerevisiae deletion strains, locus YKL085W, strain MDH1, stronger effect = lower value 0.983 | S. cerevisiae deletion strains, locus YKL160W, strain elf1, stronger effect = lower value 0.986 and 0.992 | S. cerevisiae deletion strains, locus YKL190W, strain CNB1, stronger effect = lower value 1.01 | S. cerevisiae deletion strains, locus YKR001C, strain vps1, stronger effect = lower value 0.967 | S. cerevisiae deletion strains, locus YKR026C, strain gcn3, stronger effect = lower value 0.985 and 1.01 | S. cerevisiae deletion strains, locus YKR091W, strain srl3, stronger effect = lower value 0.988 and 1 | S. cerevisiae deletion strains, locus YLL001W, strain dnm1, stronger effect = lower value 0.994 and 1.01 | S. cerevisiae deletion strains, locus YLL026W, stronger effect = lower value 0.999 and 1.01 | S. cerevisiae deletion strains, locus YLL041C, strain sdh2, stronger effect = lower value 0.997 and 1 | S. cerevisiae deletion strains, locus YLR027C, strain aat2, stronger effect = lower value 1 and 1.01 | S. cerevisiae deletion strains, locus YLR039C, strain RIC1, stronger effect = lower value 0.953 | S. cerevisiae deletion strains, locus YLR058C, strain SHM2, stronger effect = lower value 0.991 | S. cerevisiae deletion strains, locus YLR102C, strain apc9, stronger effect = lower value 0.99 | S. cerevisiae deletion strains, locus YLR113W, strain HOG1, stronger effect = lower value 1.01 and 0.985 | S. cerevisiae deletion strains, locus YLR221C, strain rsa3, stronger effect = lower value 1 and 1.04 | S. cerevisiae deletion strains, locus YLR258W, strain gsy2, stronger effect = lower value 0.988 and 1.02 | S. cerevisiae deletion strains, locus YLR262C, strain YPT6 (second series), stronger effect = lower value 1.01 and 0.998 | S. cerevisiae deletion strains, locus YLR262C, strain YPT6, stronger effect = lower value 0.966 | S. cerevisiae deletion strains, locus YLR268W, strain sec22, stronger effect = lower value 0.978 | S. cerevisiae deletion strains, locus YLR320W, strain mms22, stronger effect = lower value 1 and 1.04 | S. cerevisiae deletion strains, locus YLR330W, strain CHS5, stronger effect = lower value 0.991 | S. cerevisiae deletion strains, locus YLR342W, strain FKS1 (second series), stronger effect = lower value 0.953 | S. cerevisiae deletion strains, locus YLR342W, strain FKS1, stronger effect = lower value 1 and 1.01 | S. cerevisiae deletion strains, locus YLR357W, strain rsc2, stronger effect = lower value 1.03 and 1 | S. cerevisiae deletion strains, locus YLR370C, strain arc18, stronger effect = lower value 1 and 1.03 | S. cerevisiae deletion strains, locus YLR371W, strain rom2, stronger effect = lower value 0.982 | S. cerevisiae deletion strains, locus YLR384C, strain iki3, stronger effect = lower value 0.985 and 1.01 | S. cerevisiae deletion strains, locus YLR418C, strain cdc73, stronger effect = lower value 1.02 | S. cerevisiae deletion strains, locus YML016C, strain PPZ1, stronger effect = lower value 0.988 | S. cerevisiae deletion strains, locus YML032C, strain rad52, stronger effect = lower value 0.973 | S. cerevisiae deletion strains, locus YML120C, strain ndi1, stronger effect = lower value 1.01 and 0.981 | S. cerevisiae deletion strains, locus YML124C, strain tub3, stronger effect = lower value 0.981 | S. cerevisiae deletion strains, locus YMR058W, strain fet3, stronger effect = lower value 1.01 and 1.03 | S. cerevisiae deletion strains, locus YMR078C, strain ctf18, stronger effect = lower value 0.98 | S. cerevisiae deletion strains, locus YMR125W, strain sto1, stronger effect = lower value 0.998 and 0.978 | S. cerevisiae deletion strains, locus YMR129W, stronger effect = lower value 0.994 and 1 | S. cerevisiae deletion strains, locus YMR205C, strain PFK2, stronger effect = lower value 0.991 and 0.986 | S. cerevisiae deletion strains, locus YMR223W, strain ubp8, stronger effect = lower value 0.973 | S. cerevisiae deletion strains, locus YMR231W, strain pep5, stronger effect = lower value 1 and 1.01 | S. cerevisiae deletion strains, locus YMR263W, strain SAP30, stronger effect = lower value 1.01 | S. cerevisiae deletion strains, locus YMR307W, strain GAS1, stronger effect = lower value 0.924 | S. cerevisiae deletion strains, locus YNL067W, strain RPL9B, stronger effect = lower value 0.999 | S. cerevisiae deletion strains, locus YNL071W, strain lat1, stronger effect = lower value 1.02 and 1 | S. cerevisiae deletion strains, locus YNL128W, strain TEP1, stronger effect = lower value 1.01 | S. cerevisiae deletion strains, locus YNL153C, strain GIM3, stronger effect = lower value 1.02 | S. cerevisiae deletion strains, locus YNL175C, strain NOP13, stronger effect = lower value 0.999 | S. cerevisiae deletion strains, locus YNL183C, strain NPR1, stronger effect = lower value 0.928 and 0.909 | S. cerevisiae deletion strains, locus YNL197C, strain WHI3, stronger effect = lower value 0.986 | S. cerevisiae deletion strains, locus YNL209W, strain ssb2, stronger effect = lower value 1.02 and 0.995 | S. cerevisiae deletion strains, locus YNL224C, strain SQS1, stronger effect = lower value 0.998 | S. cerevisiae deletion strains, locus YNL233W, strain BNI4, stronger effect = lower value 0.998 | S. cerevisiae deletion strains, locus YNL248C, strain rpa49, stronger effect = lower value 0.996 and 1.06 | S. cerevisiae deletion strains, locus YNL250W, strain rad50, stronger effect = lower value 0.98 | S. cerevisiae deletion strains, locus YNL271C, strain bni1, stronger effect = lower value 0.999 | S. cerevisiae deletion strains, locus YNL298W, strain CLA4, stronger effect = lower value 0.983 | S. cerevisiae deletion strains, locus YNL307C, strain MCK1, stronger effect = lower value 0.976 | S. cerevisiae deletion strains, locus YNL322C, strain KRE1 (second series), stronger effect = lower value 0.996 and 0.988 | S. cerevisiae deletion strains, locus YNL322C, strain KRE1, stronger effect = lower value 0.993 and 0.979 | S. cerevisiae deletion strains, locus YNR049C, strain mso1, stronger effect = lower value 0.992 and 1.01 | S. cerevisiae deletion strains, locus YNR052C, strain pop2, stronger effect = lower value 0.989 | S. cerevisiae deletion strains, locus YOL006C, strain TOP1, stronger effect = lower value 0.998 | S. cerevisiae deletion strains, locus YOL012C, strain htz1 2.1 | S. cerevisiae deletion strains, locus YOL147C, strain pex11, stronger effect = lower value 0.985 | S. cerevisiae deletion strains, locus YOR001W, strain rrp6, stronger effect = lower value 1.01 and 1.05 | S. cerevisiae deletion strains, locus YOR061W, strain CKA2, stronger effect = lower value 0.993 | S. cerevisiae deletion strains, locus YOR069W, strain VPS5, stronger effect = lower value 0.987 | S. cerevisiae deletion strains, locus YOR070C, strain gyp1, stronger effect = lower value 1 and 1.01 | S. cerevisiae deletion strains, locus YOR080W, strain dia2, stronger effect = lower value 1.01 | S. cerevisiae deletion strains, locus YOR083W, strain WHI5 (second series), stronger effect = lower value 0.998 | S. cerevisiae deletion strains, locus YOR083W, strain WHI5, stronger effect = lower value 0.958 and 0.992 | S. cerevisiae deletion strains, locus YOR106W, strain vam3, stronger effect = lower value 1 and 0.973 | S. cerevisiae deletion strains, locus YOR136W, strain idh2, stronger effect = lower value 0.981 | S. cerevisiae deletion strains, locus YOR144C, strain elg1, stronger effect = lower value 0.987 | S. cerevisiae deletion strains, locus YOR184W, strain ser1, stronger effect = lower value 0.96 | S. cerevisiae deletion strains, locus YOR231W, strain MKK1, stronger effect = lower value 1.01 and 0.96 | S. cerevisiae deletion strains, locus YOR265W, strain rbl2, stronger effect = lower value 1 | S. cerevisiae deletion strains, locus YOR270C, strain vph1, stronger effect = lower value 0.997 and 1.08 | S. cerevisiae deletion strains, locus YOR290C, strain snf2, stronger effect = lower value 0.994 and 0.97 | S. cerevisiae deletion strains, locus YOR316C, strain cot1, stronger effect = lower value 0.993 | S. cerevisiae deletion strains, locus YPL051W, strain arl3, stronger effect = lower value 0.997 and 1.02 | S. cerevisiae deletion strains, locus YPL055C, strain LGE1, stronger effect = lower value 1.03 | S. cerevisiae deletion strains, locus YPL078C, strain atp4, stronger effect = lower value 1 and 0.993 | S. cerevisiae deletion strains, locus YPL106C, strain sse1, stronger effect = lower value 0.998 and 1.02 | S. cerevisiae deletion strains, locus YPL240C, strain hsp82, stronger effect = lower value 1 and 1.01 | S. cerevisiae deletion strains, locus YPL241C, strain CIN2, stronger effect = lower value 0.992 | S. cerevisiae deletion strains, locus YPL256C, strain CLN2, stronger effect = lower value 0.993 and 0.947 | S. cerevisiae deletion strains, locus YPR119W, strain clb2, stronger effect = lower value 0.993 | S. cerevisiae deletion strains, locus YPR141C, strain kar3, stronger effect = lower value 0.975 | S. cerevisiae deletion strains, locus YPR163C, strain tif3, stronger effect = lower value 0.998 | S. cerevisiae deletion strains, locus YPR167C, strain met16, stronger effect = lower value 0.988 | S. cerevisiae deletion strains, strain wtn01, stronger effect = lower value 0.988 | S. cerevisiae strains, strain wild type, stronger effect = lower value 0.995
